Test results taken from PubChem BioAssay AID504832 (National Center for Advancing Translational Sciences (NCATS), 2011).
About 18,000 (5.8%) of roughly 310,000 compounds were called active. A call without a number means that no potency is given here. About 22% were inconclusive and are not listed. Calls come from the whole dose curve; as a rule, active = well fitted inhibition curve with a large enough effect; inconclusive = small, poorly fitted or top-dose-only effect, or another doubt; inactive = no such curve, though single readings can be large or run the other way. The full list was thinned out, with actives kept by preference.
Potency is the fitted concentration of half-maximal effect.

Test: Primary qHTS for delayed death inhibitors of the malarial parasite plastid, 48 hour incubation
Conditions: P. falciparum luciferase growth in erythrocytes; series mostly up to 28.7 µM
Procedure, shortened: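 A one-generation exposure of luciferase-tagged malaria parasites in RPMI 1640/Albumax erythrocyte culture, 37 C and 5% CO2. Inhibition is inferred from decreased luminescence after adding detection reagent.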
For `Cc1cccc(Cn2c(N3CCN(c4ccccc4)CC3)nc3c2c(=O)n(C)c(=O)n3C)c1`, the Potency was “inactive”.
With `O=C(CN(C(=O)c1nsc(Cl)c1Cl)c1cccc(F)c1)NC1CCCC1` the Potency was “inactive”.
With `COc1ccc(C(=O)NNC(=O)c2cc(C)[nH]n2)cc1` the Potency was “inactive”.
In the case of `Cc1ccccc1NC(=O)C1CCN(C(=O)NC2CCCCC2)CC1`, the Potency is reported as “inactive”.
In the case of `Cc1ccc2nc(-c3ccncc3)cc(C(=O)Nc3ccncc3)c2c1`, the Potency is reported as 13.1 µM (active).
In the case of `O=c1onc(-c2cccs2)n1Cc1ccccc1`, the Potency is reported as “inactive”.
In the case of `CCn1cc(C(=O)NCCCN2CCCCCC2)c(=O)c2cc(S(=O)(=O)N3CCc4ccccc4C3)ccc21`, the Potency is reported as 5.22 µM (active).
With `COC(=O)Cc1ccc(OCC(=O)NC2CCCC2)cc1` the Potency was “inactive”.
With `COc1ccc(C(CNC(=O)c2ccc(S(=O)(=O)Nc3ccccc3F)cc2)N(C)C)cc1` (stereo not given) the Potency was “inactive”.
With `COC(=O)c1ccc2ccccc2c1OC1OC(CO)C(O)C(O)C1NC(C)=O` (stereo not given) the Potency was “inactive”.
With `COc1ccc(N(CC(=O)Nc2ccc(C)cc2C)S(=O)(=O)c2ccccc2[N+](=O)[O-])c(OC)c1` the Potency was 9.28 µM (active).
With `CC(C)C(=O)N1CCN(c2nc(-c3ccccc3)c3c(c2C#N)CC(C)(C)OC3)CC1` the Potency was 13.1 µM (active).
With `COC(=O)c1ccc(CSc2nc3ccccc3c(=O)n2-c2cccc(OC)c2)o1` the Potency was 13.1 µM (active).
In the case of `O=C(NCCS(=O)(=O)NCc1ccc(F)cc1)c1ccccc1`, the Potency is reported as “inactive”.
In the case of `COc1cc(OC)c(S(=O)(=O)Nc2ccccc2C(=O)O)cc1S(=O)(=O)Nc1ccccc1C(=O)O`, the Potency is reported as “inactive”.
With `COC(=O)c1ccc(NS(=O)(=O)c2cc3c4c(c2)C(C)C(=O)N4CCC3)cc1` (stereo not given) the Potency was “inactive”.
With `O=C(Nc1ccccn1)C1CCN(S(=O)(=O)c2ccccc2)CC1` the Potency was “inactive”.
In the case of `OC(CNCc1ccc2c(c1)OCO2)COc1ccccc1` (stereo not given), the Potency is reported as 3.29 µM (active).
In the case of `CC(C)CN(C(=O)CSc1ncnc2sccc12)C1CCS(=O)(=O)C1` (stereo not given), the Potency is reported as “inactive”.
With `N#Cc1cc([N+](=O)[O-])ccc1NCC1CCCO1` (stereo not given) the Potency was “inactive”.
For `Cc1cc(C)c2[nH]c(=O)c(CN(Cc3ccccc3)C(=S)NCCCN(C)C)cc2c1`, the Potency was 13.1 µM (active).
In the case of `COc1ccc(O)c(C(=O)c2cnc3onc(C(C)C)c3c2)c1`, the Potency is reported as 2.62 µM (active).
With `COc1ccc(CN2CCNC(=O)C2CC(=O)NCc2cn[nH]c2-c2ccccc2)c(F)c1` (stereo not given) the Potency was “inactive”.
With `O=C(NCc1ccccc1)C(c1ccco1)N(C(=O)c1csnn1)c1ccccc1F` (stereo not given) the Potency was “inactive”.
In the case of `CCCSc1nc(NCc2ccco2)c2c3c(sc2n1)COC(C)(CC)C3` (stereo not given), the Potency is reported as 9.28 µM (active).
For `CC(C)Cc1nc(Nc2ccc(S(=O)(=O)N3CCCC3)cc2)c2nnn(Cc3ccccc3)c2n1`, the Potency was 4.65 µM (active).
In the case of `O=C1Nc2ccccc2/C1=C/c1ccnc2ccccc12`, the Potency is reported as “inactive”.
For `O=C(CCl)NNc1nc(-c2ccccc2)c2cc(Cl)ccc2n1`, the Potency was “inactive”.
For `O=C(NCc1ccc(F)cc1)C1CCN(C(=O)Nc2ccc(F)cc2)CC1`, the Potency was “inactive”.
For `CCC(=O)Nc1ccc2c(c1)nc(CCN1CCN(C)CC1)n2C`, the Potency was “inactive”.
For `CC(C)c1nnc(NC(=O)COC(=O)/C=C/c2ccc([N+](=O)[O-])cc2)s1`, the Potency was “inactive”.
For `COC(=O)c1ccc(COc2ccc(C#N)cc2)o1`, the Potency was “inactive”.
In the case of `C[C@H](NC(=O)C1CC(=O)N(c2ccc3c(c2)OCO3)C1)C(=O)NCc1ccco1` (stereo not given in full), the Potency is reported as “inactive”.
For `CCSc1nsc(NC(=O)Nc2ccccc2OC)n1`, the Potency was “inactive”.
With `O=C(CSc1nnc2c(n1)[nH]c1ccccc12)NC1CCCCC1` the Potency was “inactive”.
For `N#C/C(=C\c1ccc(-c2cccc([N+](=O)[O-])c2)o1)C(=O)NCCN1CCOCC1`, the Potency was 10.4 µM (active).
With `O=C(COc1ccccc1)Nc1cc2c3c(c1)CC(=O)N3CCC2` the Potency was “inactive”.
With `CCOC(=O)c1sc(NC(=O)CSc2nnc(-c3ccco3)o2)c(C(=O)OCC)c1C` the Potency was “inactive”.
In the case of `COc1ccccc1NC(=O)Nc1nnc(Cc2ccc(F)cc2)s1`, the Potency is reported as “inactive”.
For `COc1ccc(CNS(=O)(=O)c2ccc(-c3cnc(C4CC4)o3)cc2)cc1`, the Potency was “inactive”.
With `COc1ccc(Cl)cc1-n1c(C)cc(C(=O)OCC(=O)N2CC(=O)Nc3ccccc32)c1C` the Potency was 5.22 µM (active).
In the case of `Cc1nn(-c2ccccc2)c2c1c(C)c(CCC(=O)NCC1CCCO1)c(=O)n2C` (stereo not given), the Potency is reported as “inactive”.
For `COc1ccc(C(=O)CCC(=O)Nc2ccc(Cl)cc2)cc1`, the Potency was “inactive”.
In the case of `O=C(O)c1ccccc1CSc1nc2ccccc2s1`, the Potency is reported as “inactive”.
With `Cc1nnc(SCC(=O)N2CCc3ccccc3C2)s1` the Potency was “inactive”.
In the case of `CN(C)CCCN1C(=O)CSC1c1ccc([N+](=O)[O-])cc1` (stereo not given), the Potency is reported as “inactive”.
For `CC(=O)c1ccc(S(=O)(=O)Nc2ccc(-c3ccc4nncn4n3)cc2)cc1`, the Potency was “inactive”.
For `CCCCNC(=O)c1onc(CSc2cccc(OC)c2)c1C(=O)O`, the Potency was “inactive”.
For `COc1ccc(-c2nnc(NC(=O)CS(=O)(=O)c3ccc(Cl)cc3)o2)c(OC)c1`, the Potency was “inactive”.
For `CCS(=O)(=O)Nc1ccc(C(=O)NCCSc2ccccc2)cc1`, the Potency was “inactive”.
For `C=CCNc1scc(-c2ccccc2)[n+]1CC=C`, the Potency was 4.15 µM (active).
In the case of `CN(C(=O)CCNC(=O)Cn1ccc2ccccc2c1=O)c1ccc(Br)cc1`, the Potency is reported as “inactive”.
For `COc1cccc(N(C(=O)c2ccn[nH]2)C2(C(=O)Nc3c(C)cccc3C)CCCCC2)c1`, the Potency was 9.28 µM (active).
In the case of `Cc1nn(-c2ccccc2)c(C)c1NC(=O)COC(=O)Cc1ccccc1`, the Potency is reported as “inactive”.
For `COc1ccc(CN2CC(C(=O)NCCc3ccc(Cl)cc3)CC2=O)cc1` (stereo not given), the Potency was “inactive”.
For `CCN1CCN(C(=O)C2CCCN(S(=O)(=O)c3ccc(OC)c(OC)c3)C2)CC1` (stereo not given), the Potency was “inactive”.
With `COc1ccc(NC(=O)CSc2ccc(-c3ccco3)nn2)c(OC)c1` the Potency was “inactive”.
With `COC(=O)c1noc(C)c1-c1ccnn1C(=O)c1ccc(Cl)cc1` the Potency was “inactive”.
For `CC(=O)c1ccc(N2Cc3ccccc3C2)cc1`, the Potency was “inactive”.
In the case of `Cc1nn(CC(=O)N2CCCCC2)c(=O)c2nn(-c3ccccc3)c(C)c12`, the Potency is reported as “inactive”.
With `NS(=O)(=O)c1ccc(CNC(=O)c2cccc(S(=O)(=O)N3CCc4ccccc43)c2)cc1` the Potency was 14.7 µM (active).
With `COCCCNC(=O)C1CC(=O)N(CCc2ccc(F)cc2)C1` (stereo not given) the Potency was “inactive”.
In the case of `COc1ccc(C)cc1S(=O)(=O)N(CC(=O)Nc1cccc([N+](=O)[O-])c1)c1ccc(C)cc1`, the Potency is reported as 9.28 µM (active).
In the case of `O=C(CCCN1C(=O)/C(=C/c2ccco2)SC1=S)Nc1ccccc1`, the Potency is reported as “inactive”.
For `CCN1CCN(C2CCCCC2NS(=O)(=O)c2ccc(Cl)cc2)CC1` (stereo not given), the Potency was “inactive”.
In the case of `COc1cc(NC(=O)CSC(=S)N2CCCC2)c(OC)cc1Cl`, the Potency is reported as “inactive”.
With `Nc1nc(NCC(=O)O)nc(N2CCCCCC2)c1[N+](=O)[O-]` the Potency was “inactive”.
For `COCCNC(=O)C(c1ccc(C)o1)N(Cc1ccccc1)C(=O)Cn1nnc2ccccc21` (stereo not given), the Potency was “inactive”.
For `CCOc1ccc2[nH]c3nc(SCC(=O)NC4CCCC4)nnc3c2c1`, the Potency was “inactive”.
For `c1ccc(-n2nnnc2-c2cccnc2)cc1`, the Potency was “inactive”.
In the case of `O=C(CNC(=O)OCc1ccccc1)NC1CCCCNC1=O` (stereo not given), the Potency is reported as “inactive”.
With `NC(=O)c1oc2ccccc2c1NC(=O)CS(=O)(=O)c1ccccc1` the Potency was “inactive”.
For `CCC(C)NC(=O)C1c2ccccc2C(=O)N1Cc1ccccc1` (stereo not given), the Potency was “inactive”.
In the case of `CC(C)c1ccc(N2CCN(C(=O)c3ccccc3NC(=O)/C=C(\C(=O)O)c3ccccc3)CC2)cc1`, the Potency is reported as 13.1 µM (active).
For `COc1ccc(-c2[nH]ncc2/C=N/NC(=O)c2cc(Br)ccc2O)c(OC)c1`, the Potency was “inactive”.
With `CCOc1ccc(OCCSc2nc3ccccc3n2CC(=O)O)cc1` the Potency was “inactive”.
For `Cc1cc(C)n(S(=O)(=O)c2cccc([N+](=O)[O-])c2)n1`, the Potency was “inactive”.
For `CCOc1ccc(NC(=O)COC(=O)C2CCC(=O)N2)c([N+](=O)[O-])c1` (stereo not given), the Potency was “inactive”.
In the case of `CSc1nc2ccccc2c(=O)n1Cc1ccc(F)cc1`, the Potency is reported as “inactive”.
In the case of `COc1ccccc1CN1CCN(C(c2ccccc2)c2ccccc2)CC1`, the Potency is reported as 13.1 µM (active).
With `Cn1c(-c2ccco2)nc2cc3ccccc3cc21` the Potency was “inactive”.
With `COc1ccccc1C(=O)NC(=S)NC12CC3CC(CC(C3)C1)C2` the Potency was “inactive”.
With `COc1ccccc1NC(=O)CSc1nnc(Cc2cccn2C)n1-c1ccc(F)cc1` the Potency was 10.4 µM (active).
For `Clc1ccc(CN2CCCCCC2)cc1Cl`, the Potency was “inactive”.
In the case of `O=C(Cc1cccs1)NCc1cccc(C(F)(F)F)c1`, the activity change, negative = inhibition is reported as 0.71% [at 0.00184 µM] (inactive).
In the case of `CCOC(=O)C(C)n1cnc2c(nnn2-c2ccc(F)cc2)c1=O` (stereo not given), the Potency is reported as “inactive”.
With `COC(=O)c1c(NC(=O)c2ccc(S(=O)(=O)N3CCOCC3)cc2)sc2c1CCN(C(C)C)C2` the Potency was 11.7 µM (active).
For `OC(Cn1c2ccccc2c2ccccc21)C[n+]1ccccc1` (stereo not given), the Potency was 7.38 µM (active).
With `O=C1CCCC2=C1C(c1ccccc1)n1c(s/c(=C/c3cccc(F)c3)c1=O)=N2` (stereo not given) the Potency was “inactive”.
For `N#Cc1c(Cl)nc(-c2cccnc2)nc1-c1ccccc1`, the Potency was “inactive”.
In the case of `Cc1ccc(S(=O)(=O)NC2CCCCCC2)cc1C(N)=O`, the Potency is reported as “inactive”.
With `C[C@@H](NC(=O)[C@@H]1Cc2ccccc2CN1)C(=O)NC1CCCC1` the Potency was “inactive”.
For `COc1cccc(NC(=O)CN2CCN(CC(=O)Nc3ccccc3Cl)CC2)c1`, the Potency was “inactive”.
With `CC(C)S(=O)(=O)c1csc(NC(=O)Nc2ccc(Cl)cc2)c1Cl` the Potency was 5.22 µM (active).
For `O=C(Nc1nnc(-c2ccc(F)cc2)s1)c1c(F)cccc1Cl`, the Potency was “inactive”.
In the case of `CCn1c(=O)c(C(=O)NCc2ccc3c(c2)OCO3)c(O)c2ccccc21`, the Potency is reported as “inactive”.
For `O=C(Nc1ccccc1N1CCCCC1)c1cccc(F)c1`, the Potency was “inactive”.
For `COc1ccc(CCNC(=O)c2ccc3c(c2)NC(=O)C(N2CCOCC2)S3)cc1OC` (stereo not given), the Potency was “inactive”.
For `CN(C(=O)COC(=O)CNC(=O)C12CC3CC(CC(C3)C1)C2)c1ccccc1`, the Potency was “inactive”.
With `COc1ccccc1C(=O)NCc1nnc(SC(C)C(=O)Nc2nccs2)n1C` (stereo not given) the Potency was “inactive”.
In the case of `CN1C(=O)c2ccc(C(=O)Nc3ccc(Br)cn3)cc2C1=O`, the Potency is reported as “inactive”.
In the case of `COc1ccc(NC(=S)NC2CCS(=O)(=O)C2)cc1` (stereo not given), the Potency is reported as “inactive”.
With `COc1ccc2c(C)c(CCC(=O)NC3CC3)c(=O)oc2c1C` the Potency was “inactive”.
With `COc1ccc2cc(C(=O)O)n(CC(=O)c3ccccc3)c2c1` the Potency was “inactive”.
For `CCOc1ccc2nc(N(CCN(C)C)C(=O)c3ccc4ccccc4c3)sc2c1`, the Potency was “inactive”.
